A selection: hits, their analogues and other compounds. The true share with any hit is near 11%.
AMA1 RON2 block: AMA1-RON2 (P. falciparum) interaction inhibition; AID 720542; Potency, µM (top dose mostly 58.2 µM), most hits filed as inhibitors; hit rate 0.2% among 360,000; AlphaScreen AMA1-biotinylated RON2 peptide binding; further: nearly all actives have a fitted effect of over 45% in size
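AMA1 (3D7) with his tag at 25 nM final met compounds first, then biotinylated RON2 peptide at 25 nM; detection used donor plus acceptor beads, 10 µg/mL apiece, read by AlphaScreen after 30 min at room temperature.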
Pf growth 48h: inhibits P. falciparum growth in the first generation, 48 h | P. falciparum luciferase growth in erythrocytes, 48 h | Potency, µM (top dose mostly 28.7 µM), hits mostly inhibitors | hit rate 5.9% among 310,000 | AID 504832
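Compounds are pin-transferred into medium, infected erythrocytes (2% hematocrit, 0.1% parasitemia final) are added, and plates sit one parasite generation at 37 C in 5% CO2. Detection reagent is then added and luminescence measured.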
Pf growth 96h: P. falciparum growth inhibition at 96 hours. P. falciparum luciferase reporter growth, 96 h. Potency, µM (top dose mostly 28.7 µM), actives largely listed as inhibitors. hit rate 6.9% among 320,000
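Two parasite generations (96 h, 37 C, 5% CO2) of compound exposure in infected erythrocytes (0.05% parasitemia, 2% hematocrit). Luciferase-reporter P. falciparum; decreased luminescence indicates inhibited growth, aimed at apicoplast-acting delayed death.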
AmpC inh detg: AmpC beta-lactamase inhibition with detergent present. P00811. AmpC hydrolysis of nitrocefin, absorbance 480 nm, 0.01% Triton. Potency, µM (doses to about 114 µM), actives largely listed as inhibitors. hit rate 0.041% among 370,000. AID 485294; further: nearly all actives have a fitted effect of over 25% in size
Target sequence (P00811 whole entry, looked up): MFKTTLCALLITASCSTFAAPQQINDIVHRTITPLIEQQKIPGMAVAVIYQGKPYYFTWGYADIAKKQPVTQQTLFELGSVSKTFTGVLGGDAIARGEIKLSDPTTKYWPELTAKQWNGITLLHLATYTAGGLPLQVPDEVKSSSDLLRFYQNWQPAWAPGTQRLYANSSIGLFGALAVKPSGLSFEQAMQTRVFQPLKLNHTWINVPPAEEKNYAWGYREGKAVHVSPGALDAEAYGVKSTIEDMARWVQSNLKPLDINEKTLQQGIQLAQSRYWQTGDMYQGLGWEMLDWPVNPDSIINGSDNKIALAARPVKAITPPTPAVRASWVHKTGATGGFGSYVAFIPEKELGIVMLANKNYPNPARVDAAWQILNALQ
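AmpC (5.3 nM in the dispensed reagent) in 20 mM phosphate pH 7.0 with 0.01% (detergent screen) or 0.0001% Triton X-100 was preincubated with compounds for 15 min at room temperature. Nitrocefin was then added from an 800 uM solution, and hydrolysis was followed at 480 nm.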
AmpC no deterg: inhibitors of E. coli AmpC beta-lactamase without detergent; hit rate 0.52% among 330,000; P00811; AID 485341; AmpC nitrocefin hydrolysis, absorbance 480 nm, 0.0001% Triton; Potency, µM (series often up to 57.1 µM), usual class: inhibitors; further: nearly all actives have a fitted effect of over 20% in size
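AmpC (5.3 nM in the dispensed reagent) in 20 mM phosphate pH 7.0 with 0.01% (detergent screen) or 0.0001% Triton X-100 was preincubated with compounds for 15 min at room temperature. Nitrocefin was then added from an 800 uM solution, and hydrolysis was followed at 480 nm.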
HCV inh: HCV inhibition; hit rate 3.4% among 340,000; Potency, µM (titrated, usually from 41.8 µM), most hits filed as inhibitors; Huh7.5.1 HCVcc-Cre infection, luciferase reporter, 44 h
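A cell-based infection assay in which seeded cells (1,000 per well) receive test compound after 4 h, are inoculated with HCVcc-Cre at approximately 0.5 moi, and are incubated 44 h before luminescence detection.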
Large screens that a line does not name were inactive. The call rests on the fitted dose curve; in most records, active means well fitted curve in the direction sought with a large enough effect; inconclusive means small, poorly fitted or top-dose-only effect, or another doubt; inactive means no such curve, though single readings can be large; an effect the other way counts as inactive or inconclusive.

CCSc1nc2c(c(=O)n(C)c(=O)n2C)n1Cc1ccc(Cl)cc1	HCV inh inconclusive (no result: Pf growth 48h, Pf growth 96h, AmpC inh detg, AmpC no deterg)
CCOC(=O)N1CCC(n2c(SCC(=O)N3CCC(C)CC3)nc3ccccc3c2=O)CC1	Pf growth 48h 10µM, Pf growth 96h 4.7µM, AmpC inh detg inconclusive, HCV inh 13µM
COc1ccccc1N1CCN(CCCCN2C(=O)C3CCCCN3C2=O)CC1 (stereo unspecified)	Pf growth 96h 8.3µM
CCN(CC)C(=O)Cn1c(SCC(=O)Nc2ccc(F)cc2)nc2ccccc21	none (no result: AMA1 RON2 block, Pf growth 48h, Pf growth 96h, AmpC no deterg, HCV inh)
COCc1cc(=O)[nH]c(SCC(=O)c2ccccc2)n1	Pf growth 48h 2.1µM
CCOC(=O)N1CCC(n2c(SCC(=O)Nc3ccccc3OC)nc3ccccc3c2=O)CC1	Pf growth 48h 10µM, HCV inh inconclusive
CCN(CC)CCNc1nc(-c2ccccc2)c2c(c1C#N)CC(C)(C)OC2	Pf growth 96h 8.28µM, HCV inh inconclusive (no result: Pf growth 48h)
COc1cccc(OC)c1OCCCOc1ccc([N+](=O)[O-])cc1Cl	HCV inh inconclusive
Cn1c(=O)c2c(nc(Sc3ncccn3)n2Cc2ccc(Cl)cc2)n(C)c1=O	Pf growth 96h inconclusive, HCV inh 25µM (no result: Pf growth 48h)
CC12CC3(C)CC(C)(C1)CC(C(=O)NCc1cccnc1)(C2)C3	Pf growth 96h 12µM
CC(=O)c1ccc(NC2=NS(=O)(=O)c3ccccc32)cc1	none (no result: AMA1 RON2 block, Pf growth 48h, Pf growth 96h, AmpC no deterg, HCV inh)
Cc1ccc(C2CC(c3ccc(Cl)cc3)n3nc(N)nc3N2)cc1 (stereo unspecified)	AmpC inh detg inconclusive
O=C(Nc1ccnn1C1CCN(Cc2cccnc2)CC1)c1ccccc1Cl	Pf growth 96h inconclusive
Nc1nc(N2CCN(C(=O)c3ccco3)CC2)nc2ccccc12	Pf growth 48h inconclusive
CCN(CC)S(=O)(=O)c1ccc(N2CCCC2)c(NC(=O)C2CCCCC2)c1	none
CC(C)N(Cc1ccccc1)C(=O)COC(=O)c1cc(S(=O)(=O)N(C)C)ccc1N1CCCC1	HCV inh inconclusive (no result: Pf growth 48h, Pf growth 96h, AmpC inh detg)
CN(C)/N=C/c1cc([N+](=O)[O-])ccc1O	Pf growth 48h inconclusive
Cc1cc(C)c2oc(-c3cc(NC(=O)Cc4ccccc4)ccc3Cl)nc2c1	none (no result: AMA1 RON2 block, Pf growth 48h, Pf growth 96h, AmpC no deterg, HCV inh)
O=C(CSc1nc(N2CCOCC2)nc(N2CCOCC2)n1)Nc1cccc(C(F)(F)F)c1	Pf growth 96h 2.1µM
CCC(=O)Nc1cc(C)c(O)c(-c2nc3ncccc3o2)c1	none (no result: AMA1 RON2 block, Pf growth 48h, Pf growth 96h, AmpC no deterg, HCV inh)
CC(=O)c1ccc(Nc2ccc3cc(S(=O)(=O)N4CCCC4)ccc3n2)cc1	none (no result: AMA1 RON2 block, Pf growth 48h, Pf growth 96h, AmpC no deterg, HCV inh)
CCN(CC)S(=O)(=O)c1ccc(N2CCCCC2)c(NC(=O)/C=C/c2ccc(OC)c(OC)c2)c1	Pf growth 48h 9.3µM, Pf growth 96h 10µM, AmpC inh detg inconclusive, HCV inh inconclusive
COc1ccc(Oc2nc3c(c(=O)n(C)c(=O)n3C)n2Cc2ccc(Cl)cc2Cl)cc1	none (no result: AMA1 RON2 block, Pf growth 48h, Pf growth 96h, AmpC no deterg, HCV inh)
CN1CCc2c(sc(NC(=O)CSc3ccccc3)c2-c2nc3ccccc3s2)C1	none (no result: AMA1 RON2 block, Pf growth 48h, Pf growth 96h, AmpC no deterg, HCV inh)
CC(=O)n1c2ccccc2c2c1c1ccccc1n2C	HCV inh 2.2µM
Cn1c(=O)c2c(nc(SCC(=O)c3cccs3)n2Cc2ccc(F)cc2)n(C)c1=O	Pf growth 96h inconclusive, HCV inh 5µM
CCCC[n+]1ccn(C2=C([O-])c3ccccc3C(=O)/C2=N\S(=O)(=O)c2ccc(Br)cc2)c1	Pf growth 48h 3.29µM, Pf growth 96h inconclusive, HCV inh 10µM
CCOc1ccc(NCc2nnc(SCc3ccccc3Cl)n2-c2ccccc2)cc1	AMA1 RON2 block 27µM, Pf growth 48h inconclusive, HCV inh inconclusive
COc1ccc(OCCSc2nnc(-c3ccoc3C)n2C)cc1	Pf growth 48h 8.3µM, Pf growth 96h inconclusive
COc1cc(CNC(=O)CSCc2nc3cccnc3n2C2CCCCC2)cc(OC)c1OC	none (no result: AMA1 RON2 block, Pf growth 48h, Pf growth 96h, AmpC no deterg, HCV inh)
CCc1ccc(CNC(=O)c2cnc(N3CCCCC3)c3ccccc23)cc1	none (no result: AMA1 RON2 block, Pf growth 48h, Pf growth 96h, AmpC no deterg, HCV inh)
COc1ccc(C(=O)/C=C/c2ccccc2OC)c(OC(=O)c2ccc([N+](=O)[O-])cc2)c1	HCV inh 13µM (no result: Pf growth 48h, Pf growth 96h, AmpC inh detg, AmpC no deterg)
COc1ccc(C2CC(c3ccccc3)=NN2S(=O)(=O)c2ccc(C)cc2)c(OC)c1 (stereo unspecified)	Pf growth 48h inconclusive, Pf growth 96h 12µM, HCV inh inconclusive
CC(C)C[C@@H](CO)N(Cc1ccccc1)S(=O)(=O)N(Cc1ccccc1)[C@@H](CO)CC(C)C	Pf growth 48h 7.4µM, Pf growth 96h 2.6µM

Bioassay records as filed in PubChem BioAssay.
